# Results as given in the antibiotic and cytotoxicity screens of Wong et al. (2023).
# Among all 39,000 compounds or so, about 3,300 (8.5%) were called active. For the sample, actives were picked, then their nearest neighbours and some compounds at random.
# Test system: HepG2
# Experiment: cytotoxicity call (relative viability < 0.9)
# Details: 10 µM
row,SMILES,cytotoxicity call
1,COC(=O)c1c(C(=O)OC)c2n(c(=O)c1-c1ccccc1)[C@@H]1c3ccccc3O[C@@](CO)([C@@H]1CO)N2C,inactive
2,CC(C)C[C@H](NC(=O)CNC(=O)c1cc(Cl)ccc1Cl)B1OC(=O)C[C@](CC(=O)O)(C(=O)O)O1,active
3,C[C@@H]1CN([C@H](C)CO)C(=O)c2cc(NC(=O)Nc3ccc(C(F)(F)F)cc3)ccc2O[C@@H](C)CCCCO[C@H]1CN(C)S(=O)(=O)c1cccs1,inactive
4,C[C@H](O)C#Cc1ccc2c(c1)O[C@@H](CN(C)C(=O)c1ccncc1)[C@@H](C)CN([C@H](C)CO)S2(=O)=O,inactive
5,COc1cccc(S(=O)(=O)N(C)C[C@@H]2Oc3cc(C#CCN(C)C)ccc3S(=O)(=O)N([C@@H](C)CO)C[C@H]2C)c1,inactive
6,O=C(C[C@@H]1C[C@H]2c3cc(NC(=O)Nc4ccc(C(F)(F)F)cc4)ccc3O[C@H]2[C@H](CO)O1)NCCc1ccccc1,inactive
7,Cc1noc(C)c1S(=O)(=O)Nc1ccc2c(c1)C(=O)N([C@H](C)CO)C[C@@H](C)[C@@H](CN(C)S(=O)(=O)c1ccc(Cl)cc1)O2,inactive
8,C[C@H]1CCCCO[C@H](CN(C)CC2CCCCC2)[C@@H](C)CN([C@@H](C)CO)C(=O)c2cc(NC(=O)c3ccccc3)ccc2O1,inactive
9,CC(=O)N1[C@@H](CO)[C@H](c2ccccc2)C12CN(C(=O)CN1CCOCC1)C2,inactive
10,Cc1ccc(S(=O)(=O)N2C[C@@H](O)COC[C@@H]3O[C@H](CC(=O)NCc4ccc(Cl)c(Cl)c4)CC[C@H]32)cc1,inactive
11,COc1ccc(CNC(=O)C[C@@H]2CC[C@H]3[C@@H](COC[C@H](O)CN3S(=O)(=O)c3ccc(OC)cc3)O2)cc1,inactive
12,C[C@H](CO)N1C[C@H](C)[C@H](CN(C)CC2CCCCC2)Oc2c(NC(=O)c3cnccn3)cccc2C1=O,inactive
13,C[C@@H]1CC=CC[C@H](c2ccc3c(c2)OCO3)NC(=O)[C@@H](Cc2ccccc2)N(C)C(=O)c2ccccc2O1,active
14,C[C@@H]1CCCCO[C@H](CN(C)Cc2ccc(C(=O)O)cc2)[C@@H](C)CN([C@@H](C)CO)C(=O)c2cc(NC(=O)Nc3ccccc3)ccc2O1,inactive
15,CC(/C=C/C(=O)NO)=C\c1ccccc1OCc1cn(C[C@@H]2CCCN2S(=O)(=O)c2ccc(C)cc2)nn1,active
16,CCC=CCC=CCC=CCC=CCC=CCCCC(=O)OCC [OMEGA-3-ACID ESTERS (EPA shown) ],inactive

row,SMILES,cytotoxicity call
1,C[C@@H]1CN([C@H](C)CO)C(=O)c2cc(NC(=O)Nc3ccccc3)ccc2O[C@H]1CN(C)Cc1ccc(C(F)(F)F)cc1,active
2,C[C@@H]1CCCCO[C@H](CN(C)C)[C@H](C)CN([C@H](C)CO)C(=O)c2cc(NC(=O)Nc3cccc4ccccc34)ccc2O1,inactive
3,COc1ccc(S(=O)(=O)N(C)C[C@H]2OCCCC[C@@H](C)Oc3ccc(NC(=O)c4ccccc4)cc3C(=O)N([C@@H](C)CO)C[C@H]2C)cc1,inactive
4,C[C@H]1CN([C@@H](C)CO)C(=O)Cc2cc(NC(=O)Nc3ccc(C(F)(F)F)cc3)ccc2O[C@@H]1CN(C)CC1CCCCC1,inactive
5,CCOC(=O)c1snc2c(=O)nc[nH]c12,inactive
6,C[C@@H]1CN([C@H](C)CO)C(=O)Cc2cc(NC(=O)Nc3ccc(C(F)(F)F)cc3)ccc2O[C@H]1CN(C)Cc1ccc(C(=O)O)cc1,inactive
7,C[C@H]1CN([C@@H](C)CO)C(=O)Cc2cc(NC(=O)CCC(F)(F)F)ccc2O[C@H]1CN(C)Cc1ccc(C(=O)Nc2ccccc2N)cc1,active
8,CNC[C@@H]1OCCCC[C@@H](C)Oc2ccc(NC(=O)c3ccncc3)cc2C(=O)N([C@@H](C)CO)C[C@H]1C,inactive
9,C[C@H]1CCCCO[C@H](CN(C)C(=O)c2ccncc2)[C@@H](C)CN([C@@H](C)CO)C(=O)c2cc(NS(=O)(=O)c3ccc(Cl)cc3)ccc2O1,inactive
10,C[C@H]1CN([C@@H](C)CO)C(=O)Cc2cc(NC(=O)Nc3cccc(C(F)(F)F)c3)ccc2O[C@H]1CN(C)S(=O)(=O)c1ccc(Cl)cc1,active
11,C[C@H]1CN([C@@H](C)CO)S(=O)(=O)c2ccc(C#CC3CCCC3)cc2O[C@@H]1CN(C)C(=O)Cc1ccncc1,inactive
12,CO[C@H]1CN(C)C(=O)c2cc(NC(=O)CC(F)(F)F)ccc2OC[C@@H](C)N(S(=O)(=O)c2cn(C)cn2)C[C@@H]1C,inactive
13,C[C@@H]1CN([C@@H](C)CO)C(=O)c2cccc(NC(=O)Nc3ccc4c(c3)OCO4)c2O[C@@H]1CN(C)Cc1ccc(Oc2ccccc2)cc1,inactive
14,C[C@H](CO)N1C[C@H](C)[C@@H](CN(C)Cc2ccc(C(=O)Nc3ccccc3N)cc2)Oc2c(NS(=O)(=O)c3ccc(Cl)cc3)cccc2C1=O,inactive
15,C[C@@H]1CN([C@H](C)CO)C(=O)c2cc(NC(=O)CCCN(C)C)ccc2O[C@@H]1CN(C)C(=O)Nc1ccc2c(c1)OCO2,inactive
